Experimental findings from PubChem BioAssay AID463187 (University of Pittsburgh Molecular Library Screening Center, 2010) are described below.

As usually defined, the inhibition is the drop in the measured response relative to a control, in per cent.

In all, about 220,000 compounds went through this assay and about 1,500 (0.68%) were called active.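 Rule for the calls: active = Hck-Nef kinase inhibition above about 50% (limit read from the data); inactive = inhibition below that limit.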 The list comes from a sample in which actives are over-represented; it also holds similar structures and randomly drawn compounds.

For the experiment, the target named is Tyrosine-protein kinase HCK (Homo sapiens) (UniProt P08631). The experiment in a line: inhibitors of Nef-activated human Hck kinase, primary screen, biochemical, Z-Lyte FRET, 384-well, Hck-YEEI (AID 463187).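 Note: 0% = DMSO with Hck plus Nef and 100% = Hck alone without Nef.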 The note with it: Recombinant Hck-YEEI plus Nef, Z-Lyte FRET kinase assay; at 20 µM; hits give high values.
Sequence of Tyrosine-protein kinase HCK (Homo sapiens) (P08631 whole entry, looked up): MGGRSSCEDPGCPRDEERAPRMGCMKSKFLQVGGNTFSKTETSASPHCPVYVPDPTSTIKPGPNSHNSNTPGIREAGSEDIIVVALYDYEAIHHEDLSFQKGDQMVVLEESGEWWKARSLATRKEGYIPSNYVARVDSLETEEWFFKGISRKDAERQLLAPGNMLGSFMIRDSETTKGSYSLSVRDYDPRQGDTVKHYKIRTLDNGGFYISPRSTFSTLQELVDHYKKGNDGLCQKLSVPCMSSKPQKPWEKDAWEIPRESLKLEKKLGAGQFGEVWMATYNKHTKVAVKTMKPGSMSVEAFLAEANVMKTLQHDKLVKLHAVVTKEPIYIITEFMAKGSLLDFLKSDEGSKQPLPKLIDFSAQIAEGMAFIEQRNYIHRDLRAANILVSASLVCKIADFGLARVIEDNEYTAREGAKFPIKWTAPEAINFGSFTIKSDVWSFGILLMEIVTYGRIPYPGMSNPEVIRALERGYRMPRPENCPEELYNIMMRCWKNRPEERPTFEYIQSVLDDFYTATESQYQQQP
As for `CCOC(=O)c1cc2n(c1N)-c1ccccc1C2=O`, the inhibition was -1.56% (inactive).
Take `Cc1ccc(CSc2nnc(-c3cnccn3)n2C)cc1`: the inhibition is 20.9% (inactive).
As to `N/C(=N\S(=O)(=O)c1cc(C(F)(F)F)cc(C(F)(F)F)c1)c1cccs1`, the inhibition was -0.264% (inactive).
The figure for `COc1cc(OC)cc(C(=O)NCC(=O)OCc2csc(-c3ccccc3)n2)c1` is 3.87% (inactive); for `COc1ccc(NC(=O)c2oc3ccc(S(=O)(=O)N4CCOCC4)cc3c2C)cc1` it is -8.31% (inactive); for `Cc1ccc(CSCC(N)C(=O)O)cc1` (centres undefined) it is 1.34% (inactive).
For the molecule `CC(=O)NC1C(OCc2ccccc2)OC(COC(C)=O)C(OC(C)=O)C1OC(C)=O` (centres undefined), the inhibition is 0.438% (inactive).
As to `COc1ccc(CCn2c(=N)c(C(=O)NCc3ccco3)cc3c(=O)n4cccc(C)c4nc32)cc1`, the inhibition is 7.77% (inactive).
Turning to `OCc1nc(CO)n(Cc2ccccc2)n1`, the inhibition is 0.365% (inactive).
The figure for `CCc1ccc(C(=O)CSc2nnc(C)c(=O)[nH]2)cc1` is 10.1% (inactive).
For the molecule `COc1ccc(-c2cc3nc(C)c(CCC(=O)NC(C)CCc4ccco4)c(C)n3n2)c(OC)c1` (centres undefined), the inhibition is -1.24% (inactive).
With `Cc1ccc2nc(-c3ccncc3)cc(C(=O)Nc3ccc(OC(F)F)cc3)c2c1`, the inhibition is 53.4% (active).
For `CC(=O)Oc1ccc2c(C)c(CC(C)O)c(=O)oc2c1` (centres undefined), the inhibition is 81.8% (active).
Regarding `CCC(C)(C)NC(=O)CN(Cc1cccs1)C(=O)CNS(=O)(=O)c1ccc(F)cc1`, the inhibition is 15.6% (inactive).
Take `CCn1c(SCC(=O)Nc2ccc(S(=O)(=O)Nc3onc(C)c3C)cc2)nnc1-c1ccccc1`: the inhibition is 0.636% (inactive).
For `Cc1cc(C)c2c(n1)nn1c(N3CCOCC3)cc(C)nc21` the value was 58.8% (active); for `CC(=O)Nc1ccc(/C(C)=N/NC(=O)CN(c2ccccc2Br)S(C)(=O)=O)cc1`, 3.92% (inactive).
As to `COCc1cc(C)nc2sc(C(=O)NC3CCCCC3)c(N)c12`, the inhibition was 1.3% (inactive).
As for `Cc1ccc2nc(-c3ccccc3)cc(C(=O)O)c2c1`, the inhibition is 3.19% (inactive).
On to `COc1ccc(C(=O)O/N=C(\N)Cc2ccc(Cl)cc2Cl)cc1OC`, for which the inhibition is 3.19% (inactive).
The figure for `CCOc1cccc(/C=N/N2C(=O)CSC2=S)c1O` is -22.8% (inactive); for `COc1ccc(C2=NN(C(=O)CCC(=O)O)C(c3cccs3)C2)cc1OC` (centres undefined) it is 19.1% (inactive); for `Cn1cnnc1Sc1ccc(CN2CCN(C3CCCC3)C(CCO)C2)o1` (centres undefined) it is -5.92% (inactive).
As to `NC(=O)Nc1ccccc1C(=O)NCCc1ccccc1`, the inhibition was 1.58% (inactive).
On to `Cc1sc2c(c1C)c(=O)n(-c1ccccc1)c(=O)n2CC(=O)NCC1CCCO1` (centres undefined), for which the inhibition is -19.9% (inactive).
For `COc1cccc(CNC(=O)CCC2CCCN(C(=O)c3ccoc3C)C2)c1` (centres undefined), the inhibition was 1.1% (inactive).
Consider `c1ccc(-c2cc3c(NCC4COc5ccccc5O4)ncnc3s2)cc1` (centres undefined), for which the inhibition was 5.9% (inactive).
The figure for `COc1cc(NC(=O)COC(=O)CSc2ccc3ccccc3c2)c(C)cc1[N+](=O)[O-]` is 2.59% (inactive); for `COc1c(O)cc2oc(-c3ccc(O)c(O)c3)cc(=O)c2c1O` it is 97.3% (active); for `CCc1ccccc1N1CN(Cc2ccco2)CNC1=S` it is 3.91% (inactive).
Turning to `COc1cccc(C2Nc3cccc4cccc(c34)N2)c1`, the inhibition was 21.8% (inactive).
`COC(=O)Cn1c(=NC(=O)c2cc(OC)c(OC)c(OC)c2)sc2cc(OC)ccc21`: the inhibition is -1.02% (inactive).
Take `Cc1ccc(S(=O)(=O)c2c(N)n(C)c3nc4ccccc4nc23)cc1`: the inhibition is 52.7% (active).
For `O=C(CCSCCc1ccccn1)Nc1nccs1` the value was 7.74% (inactive); for `CC(=O)c1cccc(NC(=O)c2ccncc2)c1`, -1.38% (inactive); for `Cc1ccc2nc(S(=O)(=O)O)[nH]c2c1`, -5.86% (inactive).
The figure for `Cc1cccn2c(=O)c3cc(C#N)c(=NC(=O)c4cccnc4)n(CC4CCCO4)c3nc12` (centres undefined) is 35.1% (inactive); for `O=C(NCc1ccccc1)C1CCCN(c2nc3ccsc3c(=O)s2)C1` (centres undefined) it is 63.7% (active); for `O=C(NCC1CCCCC1)c1cc(S(=O)(=O)N2CCCCC2)ccc1N1CCOCC1` it is 19.1% (inactive).
In the case of `CCC1=NN2C(=N)/C(=C/c3cc(C)n(-c4ccccc4)c3C)C(=O)N=C2S1`, the inhibition is 15.3% (inactive).
In the case of `C=CCn1c(=N)n(CC(O)COc2ccc(OC)cc2)c2ccccc21` (centres undefined), the inhibition is 16% (inactive).
As for `CNc1ccc(SC#N)cc1`, the inhibition is 33.3% (inactive).
With `CCC(O)C1CCN(Cc2cn(-c3ccc(OC)cc3)nc2-c2cccc(F)c2)CC1` (centres undefined), the inhibition is -11.2% (inactive).
For `CN(C)S(=O)(=O)c1cccc(-c2nn(-c3ccccc3)cc2/C=C2\SC(=S)N(CC(=O)O)C2=O)c1`, the inhibition is 56.2% (active).
Consider `O=C(CCCCCNC(=O)c1ccccc1)N/N=C/c1ccccc1`, for which the inhibition was 9.24% (inactive).
As to `O=[N+]([O-])c1cc(Cl)cc(/C=N/NC(=S)Nc2cc(S(=O)(=O)N3CCOCC3)ccc2Cl)c1O`, the inhibition was 68.6% (active).
Take `Nc1ccc(-c2nnc(-c3ccc(-c4ccccc4)cc3)o2)cc1`: the inhibition is 2.48% (inactive).
Regarding `Cc1cc(N)n2nc(-c3ccc(C(C)(C)C)cc3)cc2n1`, the inhibition is 0.862% (inactive).
For `CCOC(=O)c1cc2c(=O)n3ccccc3nc2n(CC(C)C)c1=NC(=O)c1c(-c2c(F)cccc2Cl)noc1C`, the inhibition was 8.32% (inactive).
Take `Cc1ccc(SC(CC(=O)c2ccc(C(C)(C)C)cc2)C(=O)O)cc1` (centres undefined): the inhibition was 73.6% (active).
Turning to `Cc1ccc2nc(/C(C#N)=C\c3ccc(OC(=O)c4cccs4)cc3)[nH]c2c1`, the inhibition was 57.1% (active).
On to `COc1ccc(N=Cc2c(O)[nH]c3ccccc23)cc1OC`, for which the inhibition was 53% (active).
As for `CCc1ccc(Nc2nnc(SCC(=O)c3ccc4c(c3)NC(=O)CO4)s2)cc1`, the inhibition was 105% (active).
Regarding `Cc1c(Cc2ccccc2)c(=O)oc2cc(OCC(N)=O)ccc12`, the inhibition was 28.6% (inactive).
For `Cc1cc(C(=O)N/N=C/c2ccc(O)c([N+](=O)[O-])c2)c(C)n1-c1ccc(F)cc1`, the inhibition is 18.7% (inactive).
On to `OC(c1nnc(-c2ccccc2)o1)c1cccs1` (centres undefined), for which the inhibition is 52.9% (active).
With `CCOc1ccc(-c2n[nH]c(C)c2-c2ccccn2)c(O)c1`, the inhibition was -15.5% (inactive).
As to `Clc1ccccc1CSc1nnc(-c2ccco2)c(-c2ccco2)n1`, the inhibition was 21.2% (inactive).
Take `O=c1cc(-c2ccccc2)[nH]c2cc(F)ccc12`: the inhibition was 2.23% (inactive).
